Laboratory results from the supplement of paper PMC10849652.
About 8,800 targets were measured; listed, in parts, are those with a hit and a random draw of the rest. About 0.5% of all pairs of compound and target were hits.

Tests used:
Assay in all cases: log2 fold change, soluble protein after heating vs DMSO (PISA); higher = thermal stabilisation; K562 lysate, 10 uM; active = over 0.2 and 3.5 SD of the protein, either way, in both replicates (recomputed)
[1] = compound: COc1cc(Nc2ncc3c(n2)-c2ccc(Cl)cc2C(c2c(F)cccc2OC)=NC3)ccc1C(=O)O [alisertib]
Method in brief: (§1)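 Quantification was by TMTpro 16plex LC-MS/MS with equalised channel sums, applied to the supernatant after 21,000xg for 90 min. Samples were crude K562 extract at 1 mg/mL protein in PBS pH 7.4 with 1 mM MgCl2, treated with 10 μM compound for 30 min, heated for 3 min across 48°C-58°C, pooled and brought to 0.5% NP-40 at 4°C. Values are log-two fold changes in thermal stability relative to solvent controls, from duplicates.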

[2] = compound: COc1cc2ncnc(Nc3ccc(F)c(Cl)c3)c2cc1OCCCN1CCOCC1 [gefitinib]
Method in brief: as §1

[3] = compound: CN1CC[C@H](c2c(O)cc(O)c3c(=O)cc(-c4ccccc4Cl)oc23)[C@H](O)C1 [alvocidib]
Method in brief: as §1

[4] = compound: CN1CCc2c(c3ccccc3n2Cc2ccc(C(=O)NO)cc2)C1 [Tubastatin A]
Method in brief: as §1

[5] = compound: CNC(=O)C1=CC=CC=C1NC2=NC(=NC=C2Cl)NC3=C(C=C(C=C3)N4CCOCC4)OC
Method in brief: as §1

[6] = compound: CNc1nc(-c2ccc3c(N)n[nH]c3c2)cc(N2C[C@@H](C(=O)NC3CCCCC3)CC[C@H]2C)n1
Method in brief: as §1

[7] = compound: COc1cc2nc(-c3cc(F)ccc3O)nc(N[C@@H]3CNC[C@H]3C(C)(C)O)c2cc1OC
Method in brief: as §1

[8] = compound: CS(=O)(=O)CCNCc1ccc(-c2ccc3ncnc(Nc4ccc(OCc5cccc(F)c5)c(Cl)c4)c3c2)o1 [lapatinib]
Method in brief: as §1

[9] = compound: C[C@@H](Oc1cc(-c2cnn(C3CCNCC3)c2)cnc1N)c1c(Cl)ccc(F)c1Cl [crizotinib]
Method in brief: as §1

[10] = compound: C[C@H](C1=CC=C(C=C1)C(=O)NC2=C3C=CNC3=NC=C2)N
Method in brief: as §1

[11] = compound: C[C@H](Nc1ncnc2nc[nH]c12)c1cc2cccc(Cl)c2c(=O)n1-c1ccccc1 [duvelisib]
Method in brief: as §1

[12] = compound: Cc1cc(Nc2cc(CN3CCOCC3)c3nc(C)c(Cc4ccc(Cl)cc4F)n3n2)n[nH]1 [gandotinib]
Method in brief: as §1

[13] = compound: Cc1ccc(-n2nc(C(C)(C)C)cc2NC(=O)Nc2ccc(OCCN3CCOCC3)c3ccccc23)cc1 [doramapimod]
Method in brief: as §1

[14] = compound: Cc1cccc(CC(=O)N2CCc3c2ccc(-c2cn(C)c4ncnc(N)c24)c3F)n1
Method in brief: as §1

[15] = compound: CNC(=O)c1ccc(Nc2ncc(C(F)(F)F)c(NCc3nccnc3N(C)S(C)(=O)=O)n2)cc1 [defactinib]
Method in brief: as §1

[16] = compound: COC(=O)N[C@@H](C)CNc1nccc(-c2cn(C(C)C)nc2-c2cc(Cl)cc(NS(C)(=O)=O)c2F)n1 [encorafenib]
Method in brief: as §1

[17] = compound: COC(=O)[C@H](CCSC)NC(=O)C1=C(C=C(C=C1)NC[C@H](CS)N)C2=CC=CC=C2
Method in brief: as §1

[18] = compound: CS(=O)(=O)N1CCN(Cc2cc3nc(-c4cccc5[nH]ncc45)nc(N4CCOCC4)c3s2)CC1 [pictilisib]
Method in brief: as §1

[19] = compound: Cc1cc(Nc2cc(N3CCN(C)CC3)nc(Sc3ccc(NC(=O)C4CC4)cc3)n2)n[nH]1 [tozasertib]
Method in brief: as §1

[20] = compound: Cc1ccc(NC(=O)c2ccc(CN3CC[C@H](N(C)C)C3)c(C(F)(F)F)c2)cc1Nc1nccc(-c2cncnc2)n1 [bafetinib]
Method in brief: as §1

Measured: log2 fold change

MAPK3 (UniProt H0YEX6)
inactive: [1] -0.128 | [2] -0.016

MED28 (UniProt Q9H204)
active: [12] 0.394
inactive: [3] -0.292 | [4] 0.05 | [5] 0.14 | [6] 0.081 | [1] 0.011 | [7] -0.024 | [2] -0.217 | [8] 0.132 | [9] 0.021 | [10] -0.039 | [11] -0.034 | [13] -0.012 | [14] -0.038

LRRC7 (UniProt Q96NW7)
inactive: [3] 0.069 | [4] 0.079 | [15] 0.251 | [6] 0.058 | [16] -0.103 | [17] 0.026 | [7] -0.016 | [8] -0.048 | [18] 0.041 | [9] 0.065 | [10] -0.025 | [11] 0.083 | [12] -0.07 | [19] -0.018 | [13] 0.001 | [20] 0.112 | [14] 0.093

MAP3K4 isoform 2 (UniProt Q9Y6R4)
inactive: [9] 0.044 | [13] -0.007

MAP3K6 (UniProt O95382)
Chain of UniProt O95382 (O95382 whole entry, looked up): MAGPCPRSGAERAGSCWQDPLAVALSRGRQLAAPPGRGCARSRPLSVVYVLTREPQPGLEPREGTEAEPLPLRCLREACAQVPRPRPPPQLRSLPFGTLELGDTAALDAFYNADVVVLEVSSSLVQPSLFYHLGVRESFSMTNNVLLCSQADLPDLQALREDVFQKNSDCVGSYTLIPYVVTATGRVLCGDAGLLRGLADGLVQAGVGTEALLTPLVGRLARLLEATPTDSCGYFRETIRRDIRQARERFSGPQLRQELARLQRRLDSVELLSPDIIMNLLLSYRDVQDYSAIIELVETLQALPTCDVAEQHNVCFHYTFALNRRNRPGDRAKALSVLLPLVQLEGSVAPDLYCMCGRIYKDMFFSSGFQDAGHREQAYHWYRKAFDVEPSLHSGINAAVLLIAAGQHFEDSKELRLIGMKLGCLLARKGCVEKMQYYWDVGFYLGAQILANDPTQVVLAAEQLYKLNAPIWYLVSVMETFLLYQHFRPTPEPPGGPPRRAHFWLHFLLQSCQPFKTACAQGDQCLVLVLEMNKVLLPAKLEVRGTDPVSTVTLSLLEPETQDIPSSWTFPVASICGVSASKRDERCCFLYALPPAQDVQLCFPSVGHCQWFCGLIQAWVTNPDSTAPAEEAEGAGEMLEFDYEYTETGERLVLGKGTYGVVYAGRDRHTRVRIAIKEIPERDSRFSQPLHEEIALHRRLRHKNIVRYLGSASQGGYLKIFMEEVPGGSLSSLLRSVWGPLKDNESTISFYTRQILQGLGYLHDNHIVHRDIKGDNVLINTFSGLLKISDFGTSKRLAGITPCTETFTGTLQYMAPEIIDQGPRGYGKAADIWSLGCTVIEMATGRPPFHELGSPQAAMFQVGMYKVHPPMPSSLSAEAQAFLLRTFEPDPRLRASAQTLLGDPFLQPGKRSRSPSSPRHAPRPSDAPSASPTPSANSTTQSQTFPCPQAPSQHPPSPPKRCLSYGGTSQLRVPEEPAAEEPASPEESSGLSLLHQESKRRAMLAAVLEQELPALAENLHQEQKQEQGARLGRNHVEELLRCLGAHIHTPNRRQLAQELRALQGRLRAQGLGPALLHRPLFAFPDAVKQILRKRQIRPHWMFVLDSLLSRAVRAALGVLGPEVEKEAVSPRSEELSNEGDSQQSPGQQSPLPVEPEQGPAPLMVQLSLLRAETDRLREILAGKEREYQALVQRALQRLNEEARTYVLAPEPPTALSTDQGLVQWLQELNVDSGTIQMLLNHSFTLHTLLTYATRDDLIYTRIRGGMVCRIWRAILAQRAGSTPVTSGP
inactive: [15] -0.096 | [16] 0.167 | [17] -0.031 | [1] 0.026 | [2] -0.022 | [19] -0.061

KIF21A (UniProt H0YI78)
inactive: [5] 0.056 | [6] -0.01 | [1] -0.003 | [7] 0.029 | [2] -0.1 | [8] -0.11 | [18] 0.052 | [11] -0.013 | [20] 0.187

KLHL12 isoform 2 (UniProt Q53G59)
inactive: [4] -0.156 | [5] -0.051 | [15] -0.025 | [6] -0.02 | [1] 0.023 | [7] 0.086 | [2] -0.048 | [8] 0.023 | [18] 0.048 | [9] 0.016 | [11] 0.084 | [13] 0.003 | [20] -0.131

MME (UniProt P08473)
inactive: [3] -0.01 | [4] 0.081 | [5] 0.048 | [6] 0.142 | [1] -0.079 | [7] -0.018 | [2] 0.066 | [8] 0.025 | [18] -0.024 | [9] 0.037 | [10] 0.037 | [11] 0.066 | [12] -0.002 | [13] 0.002 | [20] 0.058 | [14] 0.048

MRC2 (UniProt Q9UBG0)
inactive: [3] 0.04 | [5] -0.062 | [6] 0.05 | [16] 0.031 | [17] -0.301 | [1] -0.075 | [2] 0.046 | [9] -0.3 | [10] -0.192 | [11] -0.49 | [12] 0.075 | [19] 0.063 | [13] 0.035 | [14] -0.184

MRPL22 (UniProt Q9NWU5)
inactive: [3] 0.018 | [4] -0.033 | [5] 0.036 | [1] -0.003 | [7] -0.052 | [2] -0.051 | [8] -0.023 | [9] -0.047 | [10] -0.038 | [12] -0.018 | [13] 0.016 | [14] 0.05

LRRC9 (UniProt Q6ZRR7)
active: [14] 0.694
inactive: [3] 0.911 | [15] -0.056 | [16] -0.022 | [17] 0.003 | [9] -0.065 | [10] 0.032 | [12] -0.488 | [19] 0.053 | [13] 0.074

LSM11 (UniProt P83369)
Chain of UniProt P83369 (P83369 whole entry, looked up): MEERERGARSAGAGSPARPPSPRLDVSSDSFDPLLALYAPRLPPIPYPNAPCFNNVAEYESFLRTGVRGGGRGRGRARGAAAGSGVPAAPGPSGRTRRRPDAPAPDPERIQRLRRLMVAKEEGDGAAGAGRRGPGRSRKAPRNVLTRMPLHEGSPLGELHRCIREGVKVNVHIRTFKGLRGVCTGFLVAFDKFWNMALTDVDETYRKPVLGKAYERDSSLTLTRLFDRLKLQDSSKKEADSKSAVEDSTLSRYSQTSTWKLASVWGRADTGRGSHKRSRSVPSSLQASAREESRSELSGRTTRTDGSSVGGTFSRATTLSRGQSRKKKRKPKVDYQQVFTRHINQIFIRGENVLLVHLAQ
inactive: [3] 0.134 | [5] -0.15 | [15] -0.119 | [6] 0.009 | [16] 0.082 | [17] 0.041 | [9] 0.025 | [10] -0.123 | [11] 0.009 | [12] 0.039 | [19] 0.011 | [13] 0.123 | [14] -0.394

MARCHF6 (UniProt O60337)
Chain of UniProt O60337 (O60337 whole entry, looked up): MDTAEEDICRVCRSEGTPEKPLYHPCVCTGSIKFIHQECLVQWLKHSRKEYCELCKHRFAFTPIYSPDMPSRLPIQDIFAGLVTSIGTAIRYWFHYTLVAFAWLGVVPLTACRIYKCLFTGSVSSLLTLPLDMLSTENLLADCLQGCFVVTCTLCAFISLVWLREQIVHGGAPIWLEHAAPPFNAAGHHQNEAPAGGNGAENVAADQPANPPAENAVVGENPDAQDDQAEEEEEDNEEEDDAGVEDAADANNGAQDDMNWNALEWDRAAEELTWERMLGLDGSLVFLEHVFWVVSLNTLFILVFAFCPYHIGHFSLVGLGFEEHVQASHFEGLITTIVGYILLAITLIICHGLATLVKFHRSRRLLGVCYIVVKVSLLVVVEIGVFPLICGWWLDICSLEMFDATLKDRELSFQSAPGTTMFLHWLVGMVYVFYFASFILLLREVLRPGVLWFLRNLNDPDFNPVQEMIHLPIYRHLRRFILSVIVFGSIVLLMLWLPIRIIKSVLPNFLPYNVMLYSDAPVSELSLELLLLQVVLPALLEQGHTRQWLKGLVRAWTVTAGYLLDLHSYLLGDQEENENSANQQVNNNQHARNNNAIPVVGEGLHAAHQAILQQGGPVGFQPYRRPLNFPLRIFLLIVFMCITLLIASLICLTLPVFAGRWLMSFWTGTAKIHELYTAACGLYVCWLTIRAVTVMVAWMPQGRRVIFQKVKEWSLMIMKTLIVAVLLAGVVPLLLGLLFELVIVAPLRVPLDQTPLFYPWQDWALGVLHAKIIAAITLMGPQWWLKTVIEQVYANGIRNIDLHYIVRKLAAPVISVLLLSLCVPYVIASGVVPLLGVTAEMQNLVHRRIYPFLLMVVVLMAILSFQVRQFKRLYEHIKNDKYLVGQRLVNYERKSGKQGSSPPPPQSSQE
inactive: [3] 0.07 | [5] -0.039 | [15] 0.046 | [6] 0.084 | [16] 0.08 | [17] -0.05 | [1] -0.321 | [7] 0.008 | [2] 0.019 | [8] -0.039 | [18] 0.09 | [9] -0.118 | [10] -0.073 | [11] 0.103 | [12] -0.028 | [19] 0.004 | [13] 0.003 | [20] -0.105 | [14] -0.005

LY6E (UniProt Q16553)
Chain of UniProt Q16553 (Q16553 whole entry, looked up): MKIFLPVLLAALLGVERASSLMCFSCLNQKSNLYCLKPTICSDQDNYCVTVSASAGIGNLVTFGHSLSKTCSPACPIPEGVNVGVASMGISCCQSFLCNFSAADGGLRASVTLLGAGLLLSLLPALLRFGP
active: [10] -1.51
inactive: [3] -0.726 | [15] -0.024 | [16] 0.03 | [17] -0.005 | [1] 0.029 | [7] 0.016 | [2] -0.013 | [8] -0.026 | [18] 0.071 | [12] 0.412 | [19] 0.079 | [20] -0.2 | [14] 0.588

KIFC3 isoform 6 (UniProt Q9BVG8)
Chain of UniProt Q9BVG8 (Q9BVG8 whole entry, looked up): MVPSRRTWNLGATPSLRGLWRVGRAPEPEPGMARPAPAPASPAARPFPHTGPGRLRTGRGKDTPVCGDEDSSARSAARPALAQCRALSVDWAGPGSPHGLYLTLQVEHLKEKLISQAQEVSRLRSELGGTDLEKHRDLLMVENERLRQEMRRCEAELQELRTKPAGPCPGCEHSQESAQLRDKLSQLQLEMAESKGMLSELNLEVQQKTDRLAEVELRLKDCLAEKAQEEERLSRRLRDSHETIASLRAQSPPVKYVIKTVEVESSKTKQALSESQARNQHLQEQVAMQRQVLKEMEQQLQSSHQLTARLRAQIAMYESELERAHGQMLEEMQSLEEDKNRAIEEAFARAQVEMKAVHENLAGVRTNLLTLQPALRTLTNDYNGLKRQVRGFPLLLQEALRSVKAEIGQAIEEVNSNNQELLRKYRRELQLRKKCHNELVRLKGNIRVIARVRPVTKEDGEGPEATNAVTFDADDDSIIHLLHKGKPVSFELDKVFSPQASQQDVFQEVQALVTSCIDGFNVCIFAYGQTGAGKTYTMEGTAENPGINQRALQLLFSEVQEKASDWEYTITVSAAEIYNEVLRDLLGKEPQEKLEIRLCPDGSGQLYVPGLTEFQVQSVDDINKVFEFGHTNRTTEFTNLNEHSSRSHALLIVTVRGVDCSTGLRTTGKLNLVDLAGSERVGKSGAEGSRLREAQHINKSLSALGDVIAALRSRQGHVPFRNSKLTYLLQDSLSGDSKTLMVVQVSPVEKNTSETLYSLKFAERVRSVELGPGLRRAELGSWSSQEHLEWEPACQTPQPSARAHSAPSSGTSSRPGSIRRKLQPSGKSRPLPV
inactive: [5] 0.003 | [15] -0.255 | [6] 0.308 | [16] -0.053 | [17] 0.04 | [18] -0.127 | [9] -0.21 | [11] 0.089 | [12] 0.111 | [19] -0.111 | [13] -0.034 | [20] -0.221 | [14] 0.296
active: [3] -0.786 | [10] -1.85

MCUB (UniProt Q9NWR8)
inactive: [3] 0.019 | [4] 0.105 | [5] -0.032 | [6] -0.074 | [1] 0.121 | [7] -0.062 | [2] -0.046 | [8] 0.044 | [18] 0.088 | [9] -0.17 | [10] 0.187 | [11] -0.018 | [12] -0.347 | [13] 0.05 | [20] -0.045 | [14] -0.016

LRP1 (UniProt Q07954)
inactive: [15] -0.108 | [16] -0.091 | [17] 0.043 | [7] 0.034 | [8] -0.047 | [9] -0.488 | [19] 0.239 | [13] 0.022

LIMK1 (UniProt P53667)
Chain of UniProt P53667 (P53667 whole entry, looked up): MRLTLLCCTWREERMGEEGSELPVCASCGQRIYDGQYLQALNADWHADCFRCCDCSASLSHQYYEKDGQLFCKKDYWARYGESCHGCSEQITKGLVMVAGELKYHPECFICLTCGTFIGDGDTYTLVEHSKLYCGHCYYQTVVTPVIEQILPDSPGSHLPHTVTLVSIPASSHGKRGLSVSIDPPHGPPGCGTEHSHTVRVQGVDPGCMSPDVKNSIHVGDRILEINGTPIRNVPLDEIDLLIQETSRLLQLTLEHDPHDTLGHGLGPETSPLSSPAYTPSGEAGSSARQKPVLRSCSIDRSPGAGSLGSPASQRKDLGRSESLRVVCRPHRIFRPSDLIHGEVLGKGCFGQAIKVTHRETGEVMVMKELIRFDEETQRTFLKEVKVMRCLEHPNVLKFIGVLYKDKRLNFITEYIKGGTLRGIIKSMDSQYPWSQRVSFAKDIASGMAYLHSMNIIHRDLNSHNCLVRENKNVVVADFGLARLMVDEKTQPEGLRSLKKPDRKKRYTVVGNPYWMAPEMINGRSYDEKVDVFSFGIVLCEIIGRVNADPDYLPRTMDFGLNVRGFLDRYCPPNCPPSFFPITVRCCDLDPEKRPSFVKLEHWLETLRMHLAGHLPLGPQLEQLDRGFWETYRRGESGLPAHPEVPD
active: [16] 0.489
inactive: [3] -0.135 | [4] 0 | [15] -0.053 | [6] -0.085 | [17] -0.086 | [1] -0.261 | [7] -0.203 | [2] 0.106 | [8] 0.049 | [18] -0.087 | [9] 0.276 | [10] 0.029 | [11] 0.109 | [12] -0.03 | [19] 0.096 | [13] -0.009 | [20] -0.348 | [14] 0.138

KRAS isoform 2 (UniProt P01116)
inactive: [4] 0.076 | [5] -0.037 | [6] 0.046 | [16] -0.109 | [17] -0.062 | [7] 0.019 | [8] -0.023 | [9] -0.016 | [11] -0.022 | [19] -0.043 | [13] -0.062

KRIT1 (UniProt O00522)
Chain of UniProt O00522 (O00522 whole entry, looked up): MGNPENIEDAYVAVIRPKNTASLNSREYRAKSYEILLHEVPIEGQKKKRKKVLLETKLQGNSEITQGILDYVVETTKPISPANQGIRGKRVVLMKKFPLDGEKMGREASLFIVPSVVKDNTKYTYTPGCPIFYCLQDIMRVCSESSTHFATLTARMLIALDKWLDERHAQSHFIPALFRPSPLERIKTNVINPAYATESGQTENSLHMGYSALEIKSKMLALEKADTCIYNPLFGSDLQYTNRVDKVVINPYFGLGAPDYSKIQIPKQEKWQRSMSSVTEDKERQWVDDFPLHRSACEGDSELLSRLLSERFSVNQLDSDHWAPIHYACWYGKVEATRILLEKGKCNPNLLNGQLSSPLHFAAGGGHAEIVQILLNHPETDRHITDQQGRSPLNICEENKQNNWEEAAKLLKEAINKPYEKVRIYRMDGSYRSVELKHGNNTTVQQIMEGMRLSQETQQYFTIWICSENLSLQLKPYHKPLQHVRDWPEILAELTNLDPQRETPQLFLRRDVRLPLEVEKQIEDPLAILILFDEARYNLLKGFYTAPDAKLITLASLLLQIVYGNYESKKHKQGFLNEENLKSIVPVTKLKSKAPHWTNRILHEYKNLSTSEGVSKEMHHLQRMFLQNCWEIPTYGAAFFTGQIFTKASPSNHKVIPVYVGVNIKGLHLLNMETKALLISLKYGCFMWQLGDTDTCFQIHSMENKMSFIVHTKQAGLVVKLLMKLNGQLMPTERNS
inactive: [4] -0.034 | [5] 0.089 | [15] 0.045 | [6] 0.102 | [16] 0.118 | [17] 0.123 | [1] 0.038 | [7] -0.055 | [2] 0.029 | [8] -0.115 | [18] -0.058 | [9] -0.07 | [11] -0.001 | [19] -0.043 | [13] 0.016 | [20] -0.041

MAPKAP1 (UniProt Q9BPZ7)
inactive: [4] -0.125 | [5] -0.119 | [6] 0.081 | [16] -0.051 | [17] 0.036 | [1] -0.094 | [2] 0.07 | [9] 0.02 | [11] -0.192 | [19] 0.113 | [13] -0.029
